# This is a sample that favours compounds with a hit; in the whole collection about 3.1% have one here.
# Pin1 inh – blocks the human prolyl isomerase Pin1; Q13526; Potency, µM (titrated, usually from 115 µM), for the others: at the highest dose activity, negative = inhibition, hits mostly inhibitors; Pin1 FP peptide displacement, HiFluor488, 10 min; 390,000 tested, 0.009% active; active means well fitted inhibition curve with a large enough effect in the polarisation, with a control signal flat, not every such curve was filed as active; inconclusive means small, poorly fitted or top-dose-only effect, or effect the other way, or a change in a side signal; inactive means no such curve, though single readings can be large or run the other way; the % refers to the polarisation; further: on the % scale 0 is the no-effect control and ±100 the full control effect
# VDR inhibitor – vitamin D3 receptor (human) inhibition; P11473; VDR-SRC2-3 peptide fluorescence polarization, 2 h; Potency, µM, for the others: max response, negative = inhibition, hits mostly inhibitors; 400,000 tested, 0.93% active; AID 504847; further: on the % scale 0 is the no-effect control and ±100 the full control effect
#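 Fluorescence polarization assay of small-molecule disruption of VDR binding to coregulator peptide SRC2-3. Compounds and controls pin-transferred, then read after 2 h incubation at ambient room temperature.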
# PLK1 PBD inh – PLK1 (human) polo-box domain binding inhibition. Plk1 PBD binding of FITC phosphopeptide, fluorescence polarization. Potency, µM, for inactives: max response, negative = inhibition, most hits filed as inhibitors. 360,000 tested, 2.8% active. AID 720504; further: series mostly up to about 57 µM; on the % scale 0 is the no-effect control and ±100 the full control effect; nearly all actives have a fitted effect of over 65% in size
# TDP1 inh – inhibitors of human tyrosyl-DNA phosphodiesterase TDP1; Q9NUW8; recombinant TDP1, AlphaScreen DNA substrate cleavage; Potency, µM (top dose mostly 130 µM), inactives show at the highest dose activity change, negative = inhibition, most hits filed as inhibitors; 350,000 tested, 0.28% active; further: on the % scale 0 is the no-effect control and ±100 the full control effect; nearly all actives have a fitted effect of over 40% in size
#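 Steps: enzyme plus compound, 15 min RT; add biotin/phosphotyrosine-FITC oligonucleotide (15 nM final), react 5 min; add donor/acceptor beads (10 ug/ml final), 10 min; read AlphaScreen. Tdp1 at 1 nM final.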
# Tb PFK inh – T. brucei PFK enzyme inhibition | O15648 | AID 485367 | T. brucei PFK, ADP-Glo luminescence | Potency, µM (doses to about 57.5 µM), for inactives: at the highest dose activity, negative = inhibition, usual class: inhibitors | 330,000 tested, 0.17% active;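 further: 0% = uninhibited 1x PFK enzyme wells and -100% = no-enzyme wells; nearly all actives have a fitted effect of over 60% in size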
#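 ADP-Glo luminescence quantified ADP after 45 min at room temperature, with 1.25 nM T. brucei PFK, 0.1 mM ATP and 0.5 mM fructose-6-phosphate in pH 8.0 TEA buffer. qHTS titrations up to 57 µM; curves classified by quality.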
# ASM inhibitor – human S-ASM enzyme inhibition; P17405; placental ASM, HMU-PC fluorogenic substrate, 60 min; Potency, µM (titrated, usually from 57.5 µM), inactives show at the top dose activity change, negative = inhibition, actives largely listed as inhibitors; 340,000 tested, 0.006% active
# Target sequence (P17405 47-631 limits assumed): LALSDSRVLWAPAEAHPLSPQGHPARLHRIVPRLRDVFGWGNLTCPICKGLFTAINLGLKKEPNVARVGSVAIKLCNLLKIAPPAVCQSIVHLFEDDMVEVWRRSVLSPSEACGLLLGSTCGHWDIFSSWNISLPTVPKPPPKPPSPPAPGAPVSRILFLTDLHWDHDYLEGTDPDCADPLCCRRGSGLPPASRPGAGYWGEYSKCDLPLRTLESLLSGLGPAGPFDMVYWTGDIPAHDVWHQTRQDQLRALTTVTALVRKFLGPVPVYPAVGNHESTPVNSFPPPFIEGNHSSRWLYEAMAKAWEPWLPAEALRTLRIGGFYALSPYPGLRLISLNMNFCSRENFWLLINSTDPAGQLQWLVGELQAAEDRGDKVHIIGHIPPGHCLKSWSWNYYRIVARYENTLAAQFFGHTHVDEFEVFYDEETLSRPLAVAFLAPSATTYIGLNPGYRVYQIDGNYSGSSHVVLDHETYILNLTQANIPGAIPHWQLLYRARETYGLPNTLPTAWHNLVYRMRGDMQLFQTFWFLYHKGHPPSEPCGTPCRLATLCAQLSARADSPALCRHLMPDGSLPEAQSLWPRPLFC
#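 Fluorescence read-out (Ex 386 nm, Em 447 nm) after stopping the reaction at pH 10. Enzyme: ASM from human placenta; substrate HMU-PC0, 9 uM final; 60 min, 37 °C. Compound preincubation 10 min, ambient temperature.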
# * hit, by the source's call; i = inactive; u = inconclusive; x = no result shown; [ ] = another dose, or the depositor's remark. Unless noted, the call rests on the fitted dose curve; in most records, active means well fitted curve in the direction sought with a large enough effect; inconclusive means small, poorly fitted or top-dose-only effect, or another doubt; inactive means no such curve, though single readings can be large; an effect the other way counts as inactive or inconclusive. Potency means the concentration at half of the fitted maximal effect.
SMILES,Pin1 inh,VDR inhibitor,PLK1 PBD inh,TDP1 inh,Tb PFK inh,ASM inhibitor
CC(C)C(Cl)=NOC(=O)Nc1ccc(F)cc1,0%,u,13µM*,x,x,4%
Cc1ccc(NC(=O)CN2C(=O)CCc3ccccc32)cc1C,-3%,-1%,x,5%,x,x
COc1cc(/C=C/C(=O)Nc2cc(S(=O)(=O)N3CCOCC3)ccc2N2CCCC2)cc(OC)c1OC,8%,u,6.7µM*,-2%,-1%,-6%
C=C(C[C@]1(C(=O)OC)CC2(CC=C(C)C)C(=O)C(C(=O)CC(C)C)=C(O)C(CC=C(C)C)(C1)C2=O)C(=O)OC (stereo partly drawn),x,-2%,x,9%,x,x
CC(C)N(CC#CCC(O)(c1ccccc1)c1ccccc1)CCO,5%,21%,-6%,1%,-1%,5%
O=C(NCc1ccco1)C1CC(=O)N(c2ccc(Cl)cc2)C1 (stereo not drawn),6%,-8%,-8%,-3%,-6%,0%
OC1=C(O)c2nc3ccccc3nc21,-19%,-15%,u,4%,4%,2%
Cc1ccccc1NC(=O)CSc1n[nH]c(-c2ccco2)n1,-10%,-23%,-4%,5%,-3%,4%
CCn1c(=O)c(=O)[nH]c2cc(C(=O)NCC3CCCCC3)ccc21,0%,-19%,2%,2%,0%,1%
Cc1nc2nc(CCNS(=O)(=O)c3ccc(Cl)cc3)cn2nc1C,-5%,89µM*,0%,2%,-3%,i
Cc1cc(=S)nc(-c2ccccn2)[nH]1,-2%,-16%,u,x,-16%,2%
Cc1ccccc1-c1csc2ncnc(Sc3nnnn3C)c12,7%,x,x,x,x,x
COC(=O)C1[C@H]2C(=O)N(Cc3cccs3)C[C@]23C=C[C@H]1O3 (stereo partly drawn),5%,-14%,-4%,-2%,-4%,3%
Cc1ccc(C)c(Cn2c(SCC(=O)N(C)Cc3ccccc3)nc3ccccc32)c1,3%,5%,x,-11%,x,x
Cc1ccc2nc(N3C(=O)C(O)=C(C(=O)c4ccco4)C3c3ccc(O)cc3)sc2c1 (stereo not drawn),x,x,x,x,-7%,x
CCOC(=O)CCc1c(C)nc(SCCN2CCCC2)c(C#N)c1C,11%,3%,-26%,3%,0%,4%
Cc1ccc(C2C(C#N)=C(N)Oc3n[nH]c(-c4ccccc4)c32)o1 (stereo not drawn),22%,25µM*,3.4µM*,8%,1%,-2%
CC(=O)Nc1ccc(S(=O)(=O)NC(CC(=O)N(C)Cc2ccccc2)C(C)C)cc1 (stereo not drawn),-4%,-14%,3.4µM*,3%,-3%,-1%
COc1ccc(Nc2nnc(-c3ccc(C)c(S(=O)(=O)N4CCOCC4)c3)c3ccccc23)cc1,2%,-10%,x,5%[12.3 µM],x,x
Cc1ccc(CC(=O)CCc2ccccc2)cc1,-2%,-9%,-9%,79µM*,-6%,1%
COc1ccc(NC(=O)C2CCCN2C(=O)NCc2ccccc2)cc1 (stereo not drawn),3%,71µM*,15µM*,6%,0%,5%
CC(=O)Nc1ccc(NC(=O)CCc2c(C)nc3c(c(C)nn3-c3ccc(C)cc3)c2C)cc1,5%,-1%,x,0%,x,x
CCCn1c(=O)c2ccccc2n2c(SCC(=O)NCc3cccs3)nnc12,3%,-26%,27µM*,4%,-2%,-1%
O=C1NC(=Nc2ccccc2Cl)S/C1=C\c1cccc([N+](=O)[O-])c1,u,u,27µM*,x,5%,-9%
CCN(CC)S(=O)(=O)c1ccc(NC(=O)Cc2cccs2)cc1,2%,-15%,27µM*,-3%,-5%,1%
SMILES,Pin1 inh,VDR inhibitor,PLK1 PBD inh,TDP1 inh,Tb PFK inh,ASM inhibitor
CCOc1ccc(C(c2c(O)nc(SC)[nH]c2=O)c2c(O)nc(SC)[nH]c2=O)cc1,4%,u,24µM*,x,x,4%
COc1ccccc1C(=O)NNC(=O)c1cccc([N+](=O)[O-])c1,-6%,-1%,-10%,4%,-20%,1%
COc1ccc(OCCN(C)Cc2c(O)ccc3ccccc23)cc1,2%,u,8.4µM*,-10%,0%,6%
Cc1ccccc1C(=O)Nc1ccc2nc(SCC(=O)N3CCc4ccccc43)sc2c1,45%,-2%,x,-4%,x,x
CCOC(=O)c1ccc(N2CCN(c3cc(C)ccc3C)CC2)c(NC(=O)Nc2ccccc2)c1,4%,14%,x,-3%,x,x
CCOC(=O)c1cc(C#N)c(SC)nc1C,6%,8%,-7%,5%,0%,4%
CN1CCN(c2ncnc3ccc(-c4cccnc4)cc23)CC1,x,1%,x,x,x,x
C[N+]1(Cc2ccccc2)CCC(C(=O)OCC2CCCC2)CC1 (stereo not drawn),x,14%,x,6%,x,x
Cn1c(CNC(=O)c2ccccc2)nnc1SCC(=O)Nc1nccs1,-4%,u,3.4µM*,5%,-1%,2%
Nn1c(SCC(=O)Nc2ccc3c(c2)OCCO3)nnc(CCC(=O)O)c1=O,-8%,u,3.4µM*,2%,2%,9%
CO/N=C(/C(=O)NC1C(=O)N2C(C(=O)O)=C(COC(N)=O)CSC12)c1ccco1 (stereo not drawn),x,-11%,x,22µM*,x,x
Cc1ccc(S(=O)(=O)N2CCCc3cc(NC(=O)c4ccc(F)c(F)c4)ccc32)cc1,26%,0%,x,1%,x,x
COc1ccccc1NS(=O)(=O)c1cc(N)ccc1N1CCCCC1,-10%,-15%,3µM*,-7%,-5%,0%
COC(=O)[C@@]1(Cc2ccc(OC)cc2)[C@@H]2C(=CC(=O)[C@H]2CC(=O)C(=O)N(C)C)CN1C(=O)c1ccccc1,4%,79µM*,-14%,-4%,25%,11%
Cc1cc(C)cc(C(=O)NN2CCN(C)CC2)c1,-3%,u,12µM*,3%,2%,4%
COCCNc1ncnc2ccc(-c3ccoc3)cc12,x,40µM*,x,x,x,x
CCc1nnc(NC(=O)c2ccc(S(=O)(=O)N(CC(C)C)CC(C)C)cc2)o1,-8%,-20%,-7%,-3%,-3%,-2%
CCn1nc(-c2ccccc2C)nc2c(=O)n(C)c(=O)nc1-2,x,u,x,3%,x,x
CCN1CCc2c(sc(NC(=S)NC(=O)c3ccccc3)c2C#N)C1,13%,79µM*,11µM*,4%,-30%,12%
Cc1cc(C)cc(N2C(=O)c3nccnc3C2=O)c1,-1%,-19%,-12%,4%,-6%,4%
Cc1cccc(NC(=O)Cn2nc(-c3ccccc3)c3cnc4ccccc4c32)c1,-5%,7%,x,2%,x,x

# Compound activity deposited in PubChem BioAssay by National Center for Advancing Translational Sciences (NCATS).
